Growth data for 15 molecules are collected here from PubChem BioAssay (NCI).

SMILES strings stand for the structures. Compounds without any hit were thinned out: in the full panel of roughly 83,000, 20% have a hit.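 In brief: 96-well plates, 48 h treatment, single concentration, percent growth endpoint.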 The source made the active and inactive calls. Rule for the calls: active = growth percent below 10; inactive = the rest.

For the experiment, the system named is HL-60(TB) leukemia. In words: NCI-60 one-dose screen, 48 h (100 = growth as untreated, 0 = no growth, -100 = all killed). The following applies: 10 µM unless noted.
With `N[C@@H]1CCCN(c2c(/C=C3\SC(=O)NC3=O)cccc2-c2ccccc2)C1`, the growth is 26.5% (inactive).

As for `Clc1ccc(I)c2ccccc12`, the growth was 98.1% (inactive).

On to `CCCCCCCCCCCCCCCCCC(=O)NCCNC(=O)CCCCCCCCCCCCCCCCC`, for which the growth was 67.8% (inactive).

Take `COc1ccc(C2Nc3nc(SC)nc(N)c3N=C3c4ccccc4CCC32)cc1` (stereo not given): the growth was 71.1% (inactive).

As for `CC(=O)/C(C)=N\OC(=O)Nc1ccccc1`, the growth was 102% (inactive).

Regarding `CCC(C)C1NC(=O)c2nc(oc2-c2ccccc2)-c2csc(n2)-c2csc(n2)-c2nc(oc2C)-c2coc(n2)CNC(=O)C(C(C)CC)NC1=O` (stereo not given), the growth was -69.7% (active).

For the molecule `COc1ccc(C/C(C)=C(\c2ccc(Cl)cc2)c2ccc(OCCN3CCCCCC3)cc2)cc1`, the growth is 30.7% (inactive).

With `COc1ccc(NC2=C(Br)C(=O)C(C)=C(C)C2=O)cc1`, the growth is 11.7% (inactive).

For `COc1ccc2c(c1)/C(=N/c1n[nH]c(=S)s1)C(=O)N2`, the growth is 61.6% (inactive).

Take `CN(C)CCN1C(=O)c2cccc3c(/C=C/CN4C(=O)c5cccc6cccc(c56)C4=O)ccc(c23)C1=O`: the growth is 12.9% (inactive).

In the case of `CCN1CCN(Cc2ccc(-c3cc4c(N[C@H](C)c5ccccc5)ncnc4[nH]3)cc2)CC1`, the growth was 14.5% (inactive).

On to `C=CCN1C(=O)c2cccc3c(N4CCOCC4)ccc(c23)C1=O`, for which the growth was -5.15% (active).

On to `CCCC[N+]1(C)CCN=C1Cc1ccccc1` (stereo not given), for which the growth was 88.9% (inactive).

Turning to `CCOC(=O)C1=C(C(=O)c2ccc(Br)cc2)C(c2ccc(Br)cc2)NC(=S)N1` (stereo not given), the growth was 117% (inactive).

Turning to `COc1ccccc1C(=O)/C=C/c1ccccc1`, the growth was 77% (inactive).
